Out of some 46,000 compounds screened, about 430 (0.93%) were called active. Many of the other results were omitted from the sample, so actives are more common in it than they were. A number with no mark means an inactive call. Rule as the data show it: active = normalized absorbance mostly below about 85% (no sharp cut-off); inactive = mostly above about 86%.
Each molecule was assayed on Vaccinia virus DNA polymerase (E9) processive complex (assay: vaccinia E9 polymerase processive synthesis inhibitors, primary screen, biochemical, absorbance (AID 493162)). Settings: in vitro processive DNA synthesis, absorbance read-out; active compounds read low; concentration not given here.

| Compound | normalized absorbance |
| --- | --- |
| Clc1ccc(-c2ncc3ccccn23)c(Cl)c1 | 101% |
| O=C1/C(=C/c2ccc(N3CCOCC3)cc2)CCc2ccccc21 | 100% |
| CS(=O)(=O)c1nc2ccccc2[nH]1 | 103% |
| O=C(Nc1ccc2nc(SCC(=O)N3CCc4ccccc43)sc2c1)c1ccccc1Cl | 100% |
| CCOC(=O)c1c(C)oc2ccc(OC(=O)c3ccco3)cc12 | 99.5% |
| CC(C)=CCC(O)C1=CC(=O)c2c(O)ccc(O)c2C1=O (configuration not stated) | 81.9% (active) |
| CCOc1ccc(C(=O)Nc2nc3c(OC)cccc3s2)cc1 | 106% |
| CCN(CC)c1ccc(N=Cc2cccs2)cc1 | 99.2% |
| COC(=O)Nc1cn(Cc2ccccn2)c(=O)c2ccccc12 | 112% |
| CC12CCC3C(CC=C4CC(OC5CCCCO5)CCC43C)C1CCC2=O (configuration not stated) | 100% |
| CSC1=NCCN1S(=O)(=O)c1ccc(Br)cc1 | 110% |
| Cc1ccc(S(=O)(=O)N2CCCC(n3cccc3)C2)cc1 (configuration not stated) | 117% |
| CCOc1ncccc1C(=O)Nc1cccc(C(F)(F)F)c1 | 102% |
| O=C(O)CCc1nc2cc(Cl)ccc2n(Cc2ccccc2)c1=O | 98.8% |
| O=C(NCCc1ccccc1)C(C(=O)c1ccccc1)n1ccccc1=O (configuration not stated) | 104% |
| CC(C)NC(=O)Oc1noc2ccc(Cl)cc12 | 99.1% |
| C=CCn1c(SCC(=O)Nc2nnc(CC)s2)nnc1-c1cccs1 | 99.4% |
| CCCCn1c(CCCNC(=O)CC)nc2ccccc21 | 98.7% |
| Oc1ccccc1-c1nnc2n1CCC2 | 102% |
| O=C(OCC(=O)N1CCCCCC1)c1ccc(Cl)nc1 | 106% |
| CN(C(=O)COC(=O)c1cnc(Cl)c(Cl)c1)c1ccccc1 | 101% |
| CC1CCc2sc(NC(=O)Cc3ccccc3)c(C(N)=O)c2C1 (configuration not stated) | 89.9% |
| Cc1nc2ccccc2nc1SCC(=O)O | 103% |

| Compound | normalized absorbance |
| --- | --- |
| CCOC(=O)CSc1nc(N)c2c3c(sc2n1)CCC3 | 95.7% |
| Cc1ccc(S(=O)(=O)NCc2ccc(C(=O)NC3CCC(C)CC3)cc2)cc1 (configuration not stated) | 99% |
| CC[N+](C)(CC)CCC[n+]1c(-c2ccccc2)c2cc(N)ccc2c2ccc(N)cc21 | 8.9% (active) |
| COc1ccc(C(=O)N2CCN(c3ccc(N4CCOCC4)nn3)CC2)cc1 | 101% |
| N#Cc1c(-c2cccs2)nc(SCC(=O)c2ccc(Br)cc2)[nH]c1=O | 68.9% (active) |
| O=C(CSc1nc2ccc(N=Cc3cc(Br)ccc3O)cc2s1)Nc1ccccc1 | 100% |
| COCc1cc(Cl)nc(-c2ccccc2)n1 | 103% |
| CC[n+]1c(C)n(-c2ccccc2)c2ccc(N)cc21 | 99.4% |
| CN(C)S(=O)(=O)n1cc(/C=C(\NC(=O)c2ccccc2)C(=O)NCc2ccco2)c2ccccc21 | 80.2% |
| CC(C)(C)c1cc(C(F)(F)F)n2ncnc2n1 | 99.9% |
| FC(F)(F)c1cccc(Oc2cnc3ccccc3n2)c1 | 95.2% |
| Cc1cc(Nc2ccc(Cl)cc2)n2c(nc3ccccc32)c1C#N | 100% |
| C/C(CCc1ccc2c(c1)OCO2)=N\N1C(=N)SC(C(=O)Nc2ccc(C(=O)O)cc2)CC1=O (configuration not stated) | 100% |
| Cc1cc(C)c(S(=O)(=O)N2CCOCC2)cc1C | 105% |
| COc1ccccc1NC(=O)c1cccc(N2C(=O)C3CC=CCC3C2=O)c1 (configuration not stated) | 89.3% |
| CCc1nc2ccccc2n1CC(=O)N(c1ccccc1)C(C)C | 99.6% |
| CN(C)CCN=c1cc(-c2ccccc2)oc2ccc(Cl)cc12 | 25.3% (active) |
| c1ccc2c(c1)[I+]c1ccccc1-2 | 15.1% (active) |
| CC(=O)N1CC(C)Oc2cc(S(=O)(=O)N(C)Cc3ccccc3)ccc21 (configuration not stated) | 103% |
| CC(=O)N1CCc2c(sc(NC(=O)C(C)C)c2C(N)=O)C1 | 119% |
| CC(=O)n1c(C=Nc2ccccc2)c(O)c2ccccc21 | 99.4% |
| CCOc1ccc2nc(NC(=O)C3CC3)sc2c1 | 100% |
| Nc1[nH]c(=S)sc1C(=O)Nc1nccs1 | 58.3% (active) |

| Compound | normalized absorbance |
| --- | --- |
| Cc1cccc(-n2nc3c(c2NC(=O)/C=C\c2ccco2)CSC3)c1C | 85.2% |
| CC(=O)Nc1ccc(C2N3CCCN23)cc1 (configuration not stated) | 100% |
| CCCCN1N=C(C)CC1=O | 99.9% |
| COc1ccc2c(C)cc(-n3nc(C)cc3C)nc2c1 | 99% |
| COc1cccc(C2=Nc3ccccc3C2=O)c1 | 99.2% |
| COc1ccc(C2C=C(c3ccccc3)NC(=O)C2C#N)cc1 (configuration not stated) | 94.4% |
| CC(C)Oc1cccc(NC(=O)Cc2ncc(C(F)(F)F)cc2Cl)c1 | 103% |
| O=C(Nc1nc(-c2ccccc2)cs1)c1cccc(S(=O)(=O)N2CCCC2)c1 | 111% |
| COc1ccc(-n2nc(C(=O)NCC3CCCO3)c3c4ccccc4n(C)c3c2=O)cc1 (configuration not stated) | 103% |
| Cn1c(C(=O)NC2CCCC2)cc2oc3ccccc3c21 | 104% |
| C/C(C#N)=C(/N)c1ccccc1 | 104% |
| O=C(O)CCCC(=O)Nc1ccccn1 | 98.3% |
| CC12CCC3C(CCC4CCCCC43C)C1C/C(=C\c1ccc[nH]1)C2=O (configuration not stated) | 101% |
| CCN1CCCC1CNC(=O)c1cc2c(=O)n(C)c3ccccc3c2n1C (configuration not stated) | 51.4% (active) |
| O=C1Cc2cc(S(=O)(=O)NCc3cccs3)ccc2N1 | 105% |
| O=C1NC(=Nc2ccc(O)cc2)S/C1=C\c1ccc(Cl)cc1Cl | 100% |
| Cc1ccccc1Nc1nn2c(=O)c3ccc(C(=O)NCc4ccccc4Cl)cc3nc2s1 | 96.3% |
| O=C(O)CC(c1ccccc1)n1cnnn1 (configuration not stated) | 107% |
| Cc1ccc(Nc2c(-c3c[nH]c4ccccc34)nc3c[n+](CC(N)=O)ccn23)cc1 | 95.2% |
| COc1ccc(/C=N/n2c(C)cc(C)cc2=O)cc1 | 100% |
| CCn1c(CNC(C)=O)nc2ccccc21 | 101% |
